The whole screen tested about 16,000 compounds, of which about 4,000 (25%) were called active. About 26% were inconclusive and are not listed. The list is a sample of the results. Values without a mark were called inactive. Calls follow the shape of the dose curve; as a rule, active = well fitted curve in the direction sought with a large enough effect; inconclusive = small, poorly fitted or top-dose-only effect, or effect the other way; inactive = no such curve, though single readings can be large or run the other way.
biological target: Cytochrome P450 2C9 (Homo sapiens) (UniProt P11712); test: Cytochrome panel assay with activity outcomes; conditions: recombinant CYP, pro-luciferin dealkylation, luminescence, p450-cyp2c9; series mostly up to 57.1 µM
% is scaled to controls: 0 for no effect and ±100 for the full control effect.

Cytochrome P450 2C9 (Homo sapiens), sequence (P11712 whole entry, looked up): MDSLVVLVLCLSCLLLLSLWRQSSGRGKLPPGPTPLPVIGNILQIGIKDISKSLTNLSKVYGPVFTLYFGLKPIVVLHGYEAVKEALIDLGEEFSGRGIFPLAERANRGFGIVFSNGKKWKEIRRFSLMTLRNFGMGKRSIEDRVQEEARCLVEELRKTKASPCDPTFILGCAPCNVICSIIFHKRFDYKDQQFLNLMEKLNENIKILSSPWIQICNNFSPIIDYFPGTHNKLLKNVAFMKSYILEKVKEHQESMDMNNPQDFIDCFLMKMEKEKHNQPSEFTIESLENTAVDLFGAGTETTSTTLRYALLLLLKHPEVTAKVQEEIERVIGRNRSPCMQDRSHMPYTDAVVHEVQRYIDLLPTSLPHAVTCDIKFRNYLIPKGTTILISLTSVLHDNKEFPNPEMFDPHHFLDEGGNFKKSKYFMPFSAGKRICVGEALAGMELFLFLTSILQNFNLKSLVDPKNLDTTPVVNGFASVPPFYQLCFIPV

Row | Structure (SMILES) | AC50 | activity, negative = inhibition
1 | CN1CCCC2(CCN(S(=O)(=O)c3ccccc3)CC2)C1 | inactive | 
2 | CC(C)(C)c1cc2c(O)c(c1)Cc1cc(C(C)(C)C)cc(c1O)Cc1cc(C(C)(C)C)cc(c1O)Cc1cc(C(C)(C)C)cc(c1O)Cc1cc(C(C)(C)C)cc(c1O)Cc1cc(C(C)(C)C)cc(c1O)Cc1cc(C(C)(C)C)cc(c1O)Cc1cc(C(C)(C)C)cc(c1O)C2 |  | -3.37% [at 11.4 µM]
3 | O=C(COc1ccc(Cl)cc1)N1CCN(Cc2ccc3c(c2)OCO3)CC1 | inactive | 
4 | COc1c(/C=N/Nc2ccc([N+](=O)[O-])cc2[N+](=O)[O-])c(C)nn1-c1ccccc1 | 20 µM (active) | 
5 | Cc1ccccc1-c1nc(N2CCN(C)CC2)c2ccccc2n1 |  | 5.44% [at 2.29 µM]
6 | O=C(O)CC1(CC(=O)O)Nc2ccccc2SC1=O |  | -2.99% [at 11.4 µM]
7 | O=C1NCCN1Cc1ccccc1F | 12.6 µM (active) | 
8 | O=S(=O)(c1cccc(-c2nnc(-c3ccc(Br)cc3)o2)c1)N1CCCCCC1 | 5.01 µM (active) | 
9 | CNc1ccnc(-c2ccccc2C)n1 |  | 24.5% [at 2.29 µM]
10 | O=C(c1cccc(F)c1)N1CCC[C@@]2(CCN(c3ccccc3)C2)C1 | inactive | 
11 | CC(=O)Nc1nnc(S(N)(=O)=O)s1 | inactive | 
12 | O=C(C(NS(=O)(=O)c1cccs1)c1ccccc1)N1CCN(c2ccccc2)CC1 (centres undefined) | 8.91 µM (active) | 
13 | Cc1cc(C)c(S(=O)(=O)N2CCN(c3ccc([N+](=O)[O-])c(NCC4CCCO4)c3)CC2)c(C)c1 (centres undefined) | 2 µM (active) | 
14 | Cc1c(Cl)cccc1NC(=O)CC1NCCNC1=O (centres undefined) | inactive | 
15 | Cc1ccc(C)c(NC(=O)C2CC(O)CN2C(=O)OC(C)(C)C)c1 (centres undefined) | inactive | 
16 | CCOC(=O)c1cc(-c2ccccc2)sc1NC(=O)c1ccc(OC)cc1 | 11.2 µM (active) | 
17 | Cc1cc2ccc(OC(=O)c3ccc(N=C(N)N)cc3)cc2oc1=O |  | 3.7% [at 11.4 µM]
18 | CCN(CC)S(=O)(=O)c1cc(C(=O)Nc2ccncc2)ccc1Cl | 0.141 µM (active) | 
19 | COC(=O)C/C=C\[C@@H](C)[C@@H](CO)NS(=O)(=O)c1ccc(C)cc1 |  | -7.12% [at 11.4 µM]
20 | O=C(Cc1ccccc1[N+](=O)[O-])NCCSCc1c(F)cccc1Cl | inactive | 

Row | Structure (SMILES) | AC50 | activity, negative = inhibition
21 | O=C(CSc1nnc(COc2ccccc2)n1-c1ccccc1)c1ccccc1 | 10 µM (active) | 
22 | O=C(c1ccccc1)c1ccc2nc(-c3ccc(NC(=O)c4ccccc4F)cc3)[nH]c2c1 | 4.47 µM (active) | 
23 | O=C(NC(=S)Nc1cccc(Cl)c1N1CCCCC1)c1cccs1 | 3.98 µM (active) | 
24 | Cc1nc2ccccc2c(=O)n1NC(=O)c1ccccc1Cl | 7.94 µM (active) | 
25 | COc1ccccc1NC(=O)CN1CCN(c2ccccc2F)CC1 | 5.01 µM (active) | 
26 | CC(=O)N1c2ccc(S(=O)(=O)CCC(=O)O)cc2CC1C (centres undefined) | inactive | 
27 | C/C(=N\NC(=O)Cc1ccc(Cl)cc1)c1ccccn1 | 14.1 µM (active) | 
28 | CCn1c(CNC(=O)COc2ccc(C(C)C)cc2)nnc1SCC(=O)Nc1cc(F)ccc1C | inactive | 
29 | Cc1cc(=O)oc(C)c1C(=O)N1CCCCC1 | inactive | 
30 | Clc1ccc2c(N3CCC(CCC4CCN(c5ncnc6cc(Cl)ccc56)CC4)CC3)ncnc2c1 |  | -21% [at 11.4 µM]
31 | Cn1cnc2c(NC3CCCC3)ncnc21 | inactive | 
32 | N#Cc1cccc(-c2nc3cnc(N4CCOCC4)nc3n(C3CC3)c2=O)c1 | inactive | 
33 | O=C(O)[C@H]1CCCNC1 | inactive | 
34 | O=c1cc(-c2ccccc2)oc2cc(O)c(O)c(O)c12 | inactive | 
35 | COc1c(O)cc2c(c1O)[C@@H]1O[C@@H](CO)[C@@H](O)[C@@H](O)[C@@H]1OC2=O | inactive | 
36 | COc1cc(N=C(N)N=C(N)N)c2ncccc2c1 |  | 8.03% [at 11.4 µM]
37 | Cc1c(C(=O)NC2CCCc3ccccc32)oc2ccc(S(=O)(=O)N3CCOCC3)cc12 (centres undefined) | 7.08 µM (active) | 
38 | COc1cc(OC)cc(C(=O)Nn2cc(C(=O)N3CCN(C)CC3)c3ccccc3c2=O)c1 | 11.2 µM (active) | 
39 | O=c1c(-c2ccc(Cl)cc2)nc2cnc(N3CCOCC3)nc2n1C1CC1 | inactive | 
40 | O=C(O)c1cccc(OCCO)c1 |  | -19% [at 11.4 µM]

Row | Structure (SMILES) | AC50 | activity, negative = inhibition
41 | COc1ccccc1-c1cncnc1NCc1cnc(C)cn1 |  | 14.1% [at 2.29 µM]
42 | OC(CN1CCCCC1)CN1CCCCC1 | inactive | 
43 | CN1CCC[C@@H]1CCO[C@](C)(c1ccccc1)c1ccc(Cl)cc1 |  | 2.58% [at 25.6 µM]
44 | CC(C)=NNc1ncnc2nc[nH]c12 |  | -11.9% [at 11.4 µM]
45 | COc1ccccc1CNc1ncncc1-c1cccc(C#N)c1 |  | -22.7% [at 2.29 µM]
46 | CC(=O)C1=C(O)C=C(c2ccco2)CC1c1ccco1 (centres undefined) | 7.94 µM (active) | 
47 | N=C(N)CCNC(=O)[C@@H]1CCC(N)=N1 |  | -0.797% [at 11.4 µM]
48 | Cc1cc(C)c(-c2cc([C@H](C)O/N=C\[C@@H](C)[C@H](OCc3ccccc3)C(C)C)on2)c(C)c1 |  | -7.67% [at 11.4 µM]
49 | COCCNc1ccnc(-c2ccccc2CN(C)C)n1 |  | 0.0079% [at 2.29 µM]
50 | Cc1nn(Cc2ccc([N+](=O)[O-])cc2)c(=O)n1-c1cccc(F)c1 | inactive | 
51 | Cc1ccc(C)n1C(Cc1ccccc1)C(=O)O (centres undefined) | 31.6 µM (active) | 
52 | Cc1ccc(N(C(C)C(=O)Nc2cc(Cl)ccc2Oc2ccccc2)S(C)(=O)=O)cc1 (centres undefined) | 6.31 µM (active) | 
53 | Cc1ccc(NC(=O)C2(NC(=O)c3cccc(N4C(=O)CSC4c4ccccc4)c3)CCCCC2)cc1 (centres undefined) | 1.41 µM (active) | 
54 | CCCC[C@@H]1C[C@H]1C(NC(=O)c1cccnc1)c1ccc(-c2ccccc2)cc1 (some centres undefined) | 5.01 µM (active) | 
55 | COc1ccc(/C(O)=C2/C(=O)C(=O)N(Cc3cccnc3)C2c2ccco2)cc1OC (centres undefined) | 8.91 µM (active) | 
56 | Cc1c(C(=O)Nc2cccc(C(F)(F)F)c2)oc2ccc(S(=O)(=O)N3CCOCC3)cc12 | 1.41 µM (active) | 
57 | COc1ccccc1-c1ccc2ncnc(N3CCOCC3)c2c1 |  | -16.7% [at 2.29 µM]
58 | Cc1cc(C)n(CC(=O)N/N=C/c2ccco2)n1 | inactive | 
59 | CN(CC[C@@H](Oc1ccc(-c2ccccc2)cc1)c1ccc(F)cc1)CC(=O)O | 2.51 µM (active) | 
